From PubChem BioAssay AID652039 (The Scripps Research Institute Molecular Screening Center, 2013)
The campaign covered roughly 370,000 compounds. About 3,300 (0.89%) were called active.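 How the source made its calls: active means activation above the mean of all tested compounds plus 3 SD, computed per campaign excluding outliers beyond control limits (cut at about 13% in these data); inactive means the rest.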 The full list was thinned out, with actives kept by preference.

biological target: Kallikrein-7 (Homo sapiens) (UniProt P49862); test: proKLK7 zymogen activators, primary screen, biochemical, fluorescence intensity (AID 652039); details: purified proKLK7, EDANS-DABCYL substrate fluorescence; at 7 µM; hits give high values; 100% is mature enzyme control, 0% vehicle
Sequence (P49862 whole entry, looked up): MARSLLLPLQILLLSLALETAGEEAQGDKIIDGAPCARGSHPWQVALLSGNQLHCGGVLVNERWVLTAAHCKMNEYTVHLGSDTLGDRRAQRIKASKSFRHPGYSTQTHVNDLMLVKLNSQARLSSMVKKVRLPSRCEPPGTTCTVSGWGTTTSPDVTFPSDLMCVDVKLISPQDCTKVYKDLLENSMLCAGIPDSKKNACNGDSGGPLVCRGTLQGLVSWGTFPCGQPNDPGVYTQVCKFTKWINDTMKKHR

activation, active:
CC1CC(C)CN(S(=O)(=O)c2cccc(C(=O)N3C(=O)c4cccc(N)c4C3=O)c2)C1 (stereo not given) 20.5%
COCC(=O)Nc1nnc(COc2ccccc2)s1 20.2%
Cc1cc(C)c2nc3nc(C)cc(C)c3c(N)c2c1 52.6%
CCC(c1nnnn1Cc1ccco1)N(CCc1ccccc1)Cc1cc2ccc(OC)cc2[nH]c1=O (stereo not given) 21.6%
CCN(CC)CCCC(C)n1c2nc(=O)[nH]c(=O)c-2nc2cc(Cl)ccc21 (stereo not given) 75.5%
O=C(Nc1nncs1)c1ccccc1NS(=O)(=O)c1cccs1 16.3%
COc1ccc(-c2cc(C(F)(F)F)nc(S(C)(=O)=O)n2)cc1OC 15.4%
CN1c2ccccc2-c2nc3ccccc3n2C1c1ccco1 (stereo not given) 35.6%
CCOc1c2ccc(C(=O)NCc3ccc4c(c3)OCO4)cc2nn1C 16.6%
O=C(/C=C/c1ccc2c(c1)OCCO2)c1ccc(O)cc1 17.6%
CN(C(=O)c1ccccn1)c1nnc(-c2ccccn2)s1 26.2%
c1ccc(-c2cn3cccnc3n2)cc1 32.3%
CCOc1ccc(-n2c(SCC(=O)Nc3cc(C)c(NC(=O)c4ccccc4)cc3OC)nnc2-c2cccs2)cc1 13.4%
CC(=O)Nc1cc2ccc(OC(C)=O)cc2oc1=O 383%
CCN1CCN(C(=O)Cn2nc(C)n3c(cc4c(OC)cccc43)c2=O)CC1 21%
Clc1ccc(-c2cccc3nccn23)cc1 25%
Cc1ccc(-c2nn(-c3ccccc3)cc2/C=C/C(=O)Nc2cccc(S(N)(=O)=O)c2)cc1 302%

activation, inactive:
Cc1nc2cccnc2nc1C -0.19%
CS(=O)(=O)N(CC(O)Cn1c2ccccc2c2ccccc21)c1cccc2ccccc12 (stereo not given) -1.25%
Cc1ccc(NC(=O)Nc2cc(C)nn2-c2ccccc2)cc1 0.53%
N#CCC[C@H]1CC[C@]2(CCCN(Cc3ccc(Cl)cc3)C2)O1 0.36%
CC(CCN1CCC(C(O)(c2ccccc2)c2ccccc2)CC1)Oc1ccc(Cl)cc1 (stereo not given) -0.05%
Cc1cc(C)c2c(NC(=O)C3CC3)nn(C)c2n1 -0.27%
CC(C)CNc1cccc2c1S(=O)(=O)N(Cc1cn(Cc3ccc(Cl)cc3)nn1)Cc1ccccc1O2 -9.81%
CCOCCCNC(=O)c1cn(CC(C)C)c(=O)c2c1c1ccccc1n2C -1.85%
COc1cccc(CSc2nnc(-c3cccnc3)n2Cc2ccccc2)c1 -0.18%
CCOC(=O)c1ccc(N2C(=O)CC(N(C)Cc3ccccc3)C2=O)cc1 (stereo not given) 0.66%
COc1cc2[nH]c(=O)n(CCC(=O)NC3CCN(Cc4ccccc4)CC3)c(=O)c2cc1OC -1.29%
CC(CCN1CCC(C(O)(c2ccccc2)c2ccccc2)CC1)Oc1ccc(C(F)(F)F)cc1 (stereo not given) -0.17%
Cc1nn2c(=O)cc(COC(=O)c3ccc(NC(=O)C(C)(C)C)cc3)nc2s1 -0.47%
N#Cc1ccccc1OC[C@@H](O)CN1CCC(C(O)(c2ccccc2)c2ccccc2)CC1 0.62%
Cc1ccccc1SCC(=O)OCC(=O)N1CC(=O)Nc2ccccc21 0.52%
COC(=O)[C@]12C[C@H](CC(=O)NCC34CC5CC(CC(C5)C3)C4)C(=O)N(Cc3ccc(Cl)cc3Cl)C1=C[C@H](COCc1ccccc1)O[C@@H]2C -0.26%
O=C(NC1CCCCN(Cc2cccc(C(F)(F)F)c2)C1=O)c1ccccc1I (stereo not given) 0.36%
COc1cccc(-c2ccc3c(c2)S(=O)(=O)c2cccc(C(=O)O)c2C3=O)c1OC -0.11%
CN(C)[C@H]1CCN(c2cccc3c2S(=O)(=O)N2CC[C@H](C2)O3)C1 0.28%
O=C(NC1CCCC1)C1CSCCS(=O)(=O)N1Cc1ccccc1 (stereo not given) 0.33%
C=CCOC/C=C/C#CCN(CC=C)Cc1ccc(OC)cc1OC 0.82%
CCOC(=O)[C@]12CCCCC/C=C\1N(Cc1ccc(OC)cc1)C(=O)[C@H]2CC(=O)NCCCN1CCCC1=O -0.22%
CCN(CC)C(=O)CC[C@H]1CC[C@]2(CCCN(Cc3ccc(Cl)cc3)C2)O1 0.06%
N#Cc1nc(Cc2cccc3ccccc23)oc1NCc1ccc2c(c1)OCO2 0.74%
CCC(=O)Nc1ccc2nn(-c3ccc(F)cc3)nc2c1 7.33%
O=C(c1cc(-c2ccco2)nc2ccccc12)N(Cc1nnc(-c2ccc(Cl)cc2)o1)C1CC1 -60.5%
CC(=O)C1(C(=O)Nc2nccs2)CC(c2ccccc2C(F)(F)F)=NO1 (stereo not given) 1.07%
CCCCOCCCNC(=O)C[C@H]1C[C@@]2(C(=O)OC)C(=C[C@H](COCc3ccccc3)O[C@@H]2C)N(Cc2cccc3ccccc23)C1=O -0.35%
CCOC(=O)[C@]12CCCCC/C=C\1N(Cc1ccc(OC)cc1)C(=O)[C@H]2CC(=O)N1CCOCC1 0.31%
CCCCCCCCNS(=O)(=O)/C=C/c1cc(C)ccc1CNC(=O)OC(C)(C)C 0.37%
Cc1ccccc1CN1CCCCC(NC(=O)c2cccc(C#N)c2)C1=O (stereo not given) -1.15%
CC1C(=O)C(C)C(c2ccc(O)cc2)NC1c1ccc(O)cc1 (stereo not given) 0.15%
COC(=O)C1=C(C)N(C)C(=S)NC1c1cc(OC)ccc1OC (stereo not given) 0.24%
Cc1ccccc1N1CCN(C2CCCN(C(=O)c3cn4c(C)cccc4n3)C2)CC1 (stereo not given) 0.45%
O=C(NCc1cccnc1)c1cc(S(=O)(=O)N2CCOCC2)c(Cl)cc1Cl -0.01%
COc1cc(NC(=O)c2ccccc2NS(=O)(=O)c2ccc(Cl)s2)cc(OC)c1 0.45%
COc1cc(Cn2c3ccc(NC(=O)CC(C)c4ccccc4)cc3c(=O)n2C)ccc1F (stereo not given) 2.56%
Cc1ccc(Cn2cc(CN3[C@@H](CC(C)C)COc4ccc(Cl)cc4S3(=O)=O)nn2)cc1 0.91%
O=C(NCc1cccs1)C1CCN(S(=O)(=O)c2ccccc2[N+](=O)[O-])CC1 0.23%
O=C(c1ccccc1)c1ccc(-c2ccccc2C(=O)NC2CCCCN(Cc3ccc(Cl)cc3)C2=O)cc1 (stereo not given) -0.04%
Cc1oc2nc(SCC(=O)NCc3cccnc3)nc(N)c2c1C 0.33%
O=S1(=O)c2ccc(Br)cc2OC[C@@H](Cc2ccccc2)N1Cc1cn(Cc2ccco2)nn1 0.26%
CC(CN1CCOCC1)OC(=O)c1ccc(C(C)(C)C)cc1 (stereo not given) 0.72%
CC[C@@H](C)[C@H](NC(=O)CCc1c(C)c2cc3c4c(oc3c(C)c2oc1=O)CCCC4)C(=O)O -2.12%
Cc1cc(C(F)(F)F)c(C#N)c(SCC(=O)NC2CC2)n1 -0.4%
O=C(CSc1nc2ccccc2s1)N=Nc1c(O)[nH]c2ccccc12 0.68%
CN(C)Cc1c(O)ccc2occ(C(O)c3ccccc3)c12 (stereo not given) -0.59%
C=CCN1C(=O)[C@@H](CC(=O)NCC2CCCCC2)[C@]2(C(=O)OC)CCCCC=C12 0.16%
CCCCCC(=O)Nc1ccc(S(=O)(=O)Nc2ccc(Cl)nn2)cc1 -0.08%
COC(=O)[C@]12C[C@H](CC(=O)NCc3ccccc3)C(=O)N(CCC3=CCCCC3)C1=C[C@H](C(C)C)O[C@@H]2C1CC1 0.56%
O=C(CN1CCCc2ccccc21)NCc1ccc(F)cc1 -0.07%
O=C1OCCN1C(=O)[C@H]1[C@H](c2ccccc2)C(c2ccc(F)cc2)=NN1c1ccccc1 -23.2%
Cc1cc(=O)oc2c3c(cc(OCC(=O)NCc4ccccn4)c12)OC(C)(C)CC3 12.5%
CC1C/C(=N/NC(=O)c2cccs2)CC(C)(C)C1 (stereo not given) 0.16%
O=C(NCCC1=CCCCC1)C1CCN(S(=O)(=O)c2ccc(Cl)s2)CC1 0.13%
O=C(c1cccnc1)N(c1cc2sc(=O)oc2c2ccccc12)S(=O)(=O)c1ccccc1 -0.78%
Cc1ccccc1NC(=O)Cn1c(=O)n(CC2CCCO2)c(=O)c2ccccc21 (stereo not given) 0.23%
CS(=O)(=O)Nc1ccc(C(=O)N2CCCC2)cc1 0.41%
O=C(CSc1nc2sc3c(c2c(=O)n1-c1ccccc1)CCCC3)NN=Cc1ccc(OCc2ccccc2)cc1 -0.01%
COC(=O)[C@]1(C#N)CC(=O)N(CC2CCCCC2)[C@@H]1c1ccccc1 -0.2%
COc1ccc(CNC(=O)COC(=O)C(CCSC)N2C(=O)c3ccccc3C2=O)cc1 (stereo not given) 0.41%
O=C(NCc1ccco1)C1CCCN(S(=O)(=O)c2ccc(Cl)s2)C1 (stereo not given) -0.13%
Cc1ccccc1Cn1nc(C)c(NC(=O)C(F)(F)F)c1C -0.19%
COC(=O)[C@]12C[C@H](CC(=O)N3CCN(C(=O)C4CC4)CC3)C(=O)N(CCC3=CCCCC3)C1=C[C@H](C(C)C)O[C@@H]2C1CC1 0.25%
COCc1cc(C)nc(SCC(=O)Nc2cccc(C)c2)c1C#N 0.51%
COc1ccc(C(=O)/C=C/c2ccc(-c3ccccc3)cc2)cc1CSCC(=O)O -2.22%
COc1ccc(CN2C/C(=C/c3ccccc3)N3C(=O)C[C@@H](c4ccccc4)N=C23)c(OC)c1 -0.63%
Cc1ccc(Cn2c(C)c3cnn(CC(=O)NCCN4CCOCC4)c(=O)c3c2C)cc1 0%
